High-throughput results as filed in PubChem.
HSF-1 act = increases HSF-1 driven luciferase reporter signal; NIH3T3-HGL HSF-1 luciferase reporter, MG132, 8 h; 100% = twice DMSO control signal; activation, % at 9 µM; 1.7% of 300,000 active;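 active = mean replicate activation of at least 50% with a set share of replicates each reaching 50%; inconclusive = only one of those two conditions met; inactive = mean below 50% and too few replicates reaching it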;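 note: 0% = median of the neutral control wells and 100% = twice that signal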
DYRK1A inh = inhibitors of rat Dyrk1A kinase; 0.43% of 310,000 active; Q63470; ADP-Glo luminescence, NFATc1 peptide; AID 504441; inhibition, % at 12.5 µM; in the data active = inhibition above about 50%;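 note: plate controls were vehicle with enzyme for no effect and no enzyme for full effect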
HSF1 inhib = HSF1 inhibition; NIH3T3-HGL HSE-luciferase, MG132-induced, luminescence 8 h; active compounds read low; activity change, negative = inhibition, % at 7.5 µM (by protocol); 0.77% of 300,000 active;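 active = more than half of replicate wells show activity change below -50%, luminescence cut by over half; inconclusive = some wells, but at most half, below -50%; inactive = no replicate well below -50%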;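 note: luciferase reports HSF-1 transcriptional activity via heat shock element; 0% = median of DMSO wells and -100% = zero luminescence signal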
aDG glyco act = increases alpha dystroglycan glycosylation; Pro5-aDG cells, alpha-DG glycosylation AlphaScreen (IIH6); 0% Pro5, 100% B10-LARGE cell signal; activation, % at 10 µM; 0.22% of 360,000 active; AID 624168;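 active = activation of at least 8% versus controls, or a plate z-score of at least 8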;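 note: Pro5 are CHO cells carrying HIG-tagged alpha-DG that lacks glycosylation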
NPR2 activator = GC-B (human) receptor activation; HEK293-GC-B cells, CNP EC30, cGMP TR-FRET; 0% at EC30 CNP, 100% saturating CNP; 0.11% of 370,000 active; activation, % at 10 µM;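 active = activation at 10 µM reaching about 35% in either raw or pattern-adjusted values, limit read from the data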
GC-A act = GC-A (human) enzyme activation. P16066. HEK293 GC-A cells, cGMP TR-FRET, EC30 ANP; 0% at EC30 ANP, 100% saturating ANP. activation, % at 10 µM. 0.14% of 370,000 active; in the data active = activation above about 40%
Target sequence (P16066 whole entry, looked up): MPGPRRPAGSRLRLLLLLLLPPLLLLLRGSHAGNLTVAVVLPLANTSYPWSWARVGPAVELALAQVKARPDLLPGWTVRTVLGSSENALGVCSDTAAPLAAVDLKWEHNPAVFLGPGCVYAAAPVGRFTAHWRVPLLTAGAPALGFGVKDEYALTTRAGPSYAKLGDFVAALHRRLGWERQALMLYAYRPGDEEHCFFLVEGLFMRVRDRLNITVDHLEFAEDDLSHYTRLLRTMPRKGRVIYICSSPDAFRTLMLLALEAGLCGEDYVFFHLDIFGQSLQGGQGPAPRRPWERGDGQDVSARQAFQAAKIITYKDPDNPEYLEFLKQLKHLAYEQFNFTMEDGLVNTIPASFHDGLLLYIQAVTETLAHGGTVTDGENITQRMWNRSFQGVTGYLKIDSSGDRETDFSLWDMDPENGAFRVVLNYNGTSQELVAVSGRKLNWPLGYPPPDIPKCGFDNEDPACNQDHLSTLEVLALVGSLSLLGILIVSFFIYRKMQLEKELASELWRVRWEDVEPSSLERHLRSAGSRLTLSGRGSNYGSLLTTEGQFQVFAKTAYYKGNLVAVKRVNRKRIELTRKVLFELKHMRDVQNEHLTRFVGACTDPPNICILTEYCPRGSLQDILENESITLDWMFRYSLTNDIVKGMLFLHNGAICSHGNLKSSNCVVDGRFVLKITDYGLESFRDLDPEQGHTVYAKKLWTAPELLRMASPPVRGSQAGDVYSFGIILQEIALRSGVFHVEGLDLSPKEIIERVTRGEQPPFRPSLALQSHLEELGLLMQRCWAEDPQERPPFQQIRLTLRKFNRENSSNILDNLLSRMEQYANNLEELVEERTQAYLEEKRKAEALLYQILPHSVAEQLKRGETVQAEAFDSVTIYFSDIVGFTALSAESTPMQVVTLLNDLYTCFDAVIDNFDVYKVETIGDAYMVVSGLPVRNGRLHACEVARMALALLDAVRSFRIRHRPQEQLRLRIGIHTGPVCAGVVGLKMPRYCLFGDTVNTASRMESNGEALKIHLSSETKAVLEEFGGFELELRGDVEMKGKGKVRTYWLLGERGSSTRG
The depositor's hits bear a star; ? = inconclusive; · = no result shown. A selection: hits, their analogues and other compounds. The true share with any hit is near 2.5%.

SMILES	HSF-1 act	DYRK1A inh	HSF1 inhib	aDG glyco act	NPR2 activator	GC-A act
Cc1noc(C)c1COC(=O)C1CCN(S(=O)(=O)c2c(Cl)cccc2Cl)CC1	2.2	24.1	-1.0	1.0	-0.9	-1.7
CC(=O)n1cc(N(C(=O)CCl)c2ccc(Cl)cc2)c2ccccc21	-84.2	·	-83.6*	-0.1	·	·
Nc1ccccc1C#CC(=O)c1ccccc1	83.6*	-1.4	58.0	-0.5	-2.8	19.2
CCCC(=O)N1CCN(c2ccc(NC(=O)c3cccs3)cc2)CC1	52.7*	-2.1	29.8	0.1	-2.3	1.4
COc1cc(/C=C2\CCC(C3CCCC3)C2=O)cc(OC)c1OC (stereo unspecified)	16.7	0.9	2.2	0.2	2.9	2.9
CC1=C([N+](=O)[O-])C(c2ccccc2)C2=C(N1)c1ccccc1C2=O (stereo unspecified)	57.3*	3.6	38.1	-0.5	-2.8	-9.0
Cn1cc(CN2CCN(Cc3ccc4c(c3)OCO4)CC2)c(-c2ccccc2F)n1	10.8	-3.8	2.8	-0.3	2.2	-0.7
CN(C)CCN(Cc1ccco1)S(=O)(=O)c1ccc(-c2ccc(=O)[nH]n2)s1	-1.1	-2.9	-7.4	0.0	-9.2	-4.3
COc1ccccc1NC(=S)N(Cc1ccco1)Cc1cc2cc(C)c(C)cc2[nH]c1=O	12.1	-5.7	6.2	-0.2	-0.3	3.7
Cc1ccc(S(=O)(=O)c2nnn3c2nc(N2CCCCC2)c2ccccc23)cc1	-1.7	-4.6	-1.8	0.3	25.8	21.4
Cc1ccccc1-n1ncc2c(SCC(=O)NC3CCCC3)ncnc21	-6.7	-5.4	1.5	0.8	5.0	1.9
CN(C)c1ccc(-c2nc3n(n2)C(c2cccnc2)C2=C(CC(C)(C)CC2=O)N3)cc1 (stereo unspecified)	-76.0	1.7	-69.7*	-0.2	-2.2	-0.5
COc1cccc(N(C(=O)c2nc3nccc(C)n3n2)c2nc3ccccc3s2)c1	121.0*	4.5	69.2	-0.1	-2.3	4.9
O=C(NCc1ccco1)c1ccc(COc2cc(Cl)ccc2Cl)cc1	76.1*	-1.5	31.2	0.5	4.5	40.7*
C/C(=N\O)c1ccc2[nH]ccc2c1	19.0	16.9	8.7	1.6	-2.1	2.4
CC(=O)N[C@@H](Cc1c[nH]c2ccccc12)C(=O)NCc1ccccc1	65.4*	-3.2	15.1	0.0	2.4	-3.6
COc1ccc([C@@]23Oc4cc(OC)cc(OC)c4[C@]2(O)[C@H](O)[C@H](C(=O)N(C)C)[C@H]3c2ccccc2)cc1	88.1*	4.0	88.1*	-0.3	1.7	2.1
CCN(CC)Cc1c(O)ccc2cc(-c3nc4ccccc4n3C)c(=O)oc12	68.4*	-0.4	25.0	-0.2	6.8	11.6
CCCCC(=O)/C=C/n1c(=S)oc2ccccc21	216.9*	-3.5	176.0	0.0	-1.4	10.8
Cc1nc2ccc(NC(=O)c3cccs3)cc2s1	25.3	-1.7	10.6	-0.5	-4.5	3.4
CCOC(=O)c1c(C)[nH]c(C(=O)OCC(=O)Nc2cc(Cl)ccc2OC)c1C	53.2*	0.4	24.8	0.9	4.8	11.8
Cc1ccc2c(c1)c(C)c(C)n2CC(O)Cn1nnc2ccccc21 (stereo unspecified)	-91.1	-2.4	-88.7*	-0.2	-5.1	-1.5
Cn1c(=O)cc(OCCCC(=O)NC2CCCC2)c2ccccc21	56.4*	0.1	22.9	-0.4	-0.6	-4.3
NC(=O)c1ccccc1OCC(=O)Nc1ccc2c(c1)CCC2	·	·	·	0.4	2.1	0.9
Cc1cccc(-c2cccc(NC(=O)C3CCCN(C(=O)c4csc(C)n4)C3)c2)c1 (stereo unspecified)	59.8*	-4.4	38.5	0.7	1.7	11.1
SMILES	HSF-1 act	DYRK1A inh	HSF1 inhib	aDG glyco act	NPR2 activator	GC-A act
O=C(O)c1ccc(N/N=C/c2ccc3nccnc3c2)cc1	-84.5	45.7	-81.0*	0.3	-9.1	-6.2
Cc1ccc(Nc2nc3ccccc3s2)cc1	59.6*	2.8	27.9	0.1	-4.8	3.0
COC(=O)c1cn(C(=O)/C=C/c2ccc(OC)c(OC)c2)c2ccccc12	60.5*	-1.7	41.9	-0.3	1.0	0.3
CC(=O)/C(=N/Nc1ccc(Br)cc1)N1CCCc2ccccc21	56.9*	·	22.4	0.6	6.6	0.9
COc1ccccc1NC(=O)CSCc1cc(=O)n2c(C)csc2n1	19.4	1.7	3.1	-0.2	3.3	-1.4
COc1cc(CN2CCN(c3cccc(C)c3C)CC2)cc(OC)c1O	-73.7	3.4	-64.6*	0.3	-3.2	-0.8
O=C(NCc1ccc(Cl)cc1)C(=O)NCC1OCCN1C(=O)c1cccs1 (stereo unspecified)	-0.2	-3.6	-3.2	0.0	3.7	1.0
COCCN(Cc1ccccc1)C(=S)Nc1ccc(Cl)cc1	-63.4	0.0	-54.2*	0.6	-0.1	-0.2
CSCCC(C(=O)Nc1c(C)cccc1C)n1c(-c2ccc(C(F)(F)F)cc2)nc2ccccc21 (stereo unspecified)	·	·	·	-0.1	-1.1	-2.5
O=C1OCCC1Sc1nnnn1-c1ccc(Cl)cc1 (stereo unspecified)	-3.4	2.7	-11.7	-0.1	18.6	65.2*
O=C1C2CC=CCC2C(=O)N1c1ccc(NCCc2ccccc2)c([N+](=O)[O-])c1 (stereo unspecified)	69.8*	-6.3	35.2	0.5	2.5	1.8
NC(=O)C1CCN(C(=O)c2ccc3ncsc3c2)CC1	·	·	·	-0.1	4.4	4.5
COCc1cc(=O)oc2cc(NC(=O)c3ccc(C(C)(C)C)cc3)ccc12	56.8*	-0.8	10.5	0.3	·	·
Cc1ccc(OCC(=O)NNC(=O)CSc2nnc(-c3ccc(C)cc3)n2C)cc1	-1.2	-4.0	-3.1	-0.1	-5.7	-1.1
Cc1ccc(N(C(=O)C2CCCO2)C2C=CS(=O)(=O)C2)cc1Cl (stereo unspecified)	3.1	-5.4	0.9	-0.1	-8.0	-0.1
Cc1ccc(-c2nnc(-c3ccc4c(c3)OCO4)o2)cc1	46.6	0.3	12.6	0.1	-10.0	-8.7
C(=N\Nc1nc2ccccc2[nH]1)/c1ccc2c(c1)OCCO2	71.3*	27.2	49.1	0.0	1.4	8.0
Cn1cccc1C(=O)OCc1csc(-c2ccccc2)n1	63.4*	6.6	15.3	0.0	-0.7	5.0
C=C1C(=O)C=C[C@]2(C)C[C@@H]3OC(=O)[C@](C)(O)[C@H]3C[C@@H]12	36.6	-10.3	18.9	-0.3	-0.6	-1.1
CN(C)c1ccc(/C=N\NC(=O)CC#N)cc1	-4.2	-3.1	0.0	-0.2	-3.1	-10.3
O=C(Cn1cc(COc2cc(F)cc(F)c2)nn1)c1ccc(O)cc1	·	5.0	·	-0.1	0.6	-2.0
